# Source: the supplement of paper PMC8728848
# The sample as a whole holds a higher share of the strongest signals than the screen did.
# B1: PX9961H-bth-557-24-557 (Bacteroides thetaiotaomicron) (protein)
# chain: EETRTEVEKKNYMNNAEEAKDVLLGVYRTNTLDAMYGYYLSILFNLGTDISQVEGSGNENFRIIPTNSFPTTQSEVQQTWAALYTGIYRANDFLERISNKIGSYTTTDKKLATLYIAEARALRGMFYFELVRRFGNVVLMTSTQMSNQNPATYVQSAPEKVYEYIEDDLLYACDILPYATDDQYRESNDYRFSKGAALGLLTKVYATWAGYPVKDESKWEAAAKTARILVESGKHGLLKDYEQLWKNTCNGTWDPTESLIEISFYSPTVSGNSDPVGRIGKWNGVKTTAIAGVRGSCAANVKVVHTFVLDWREDVSDIRRDLSIANYQYTDTKKSLWVAGASDTDESAAEKDADPTKAQKNKQNYTPAKWDIQKYVTTNSFINNDKSNVNWYFLRYADVLLLYAEALNEWKHGPDAEAYNAINAVRRRGYGNPSNTSACDLPQGLDETSFREAVRKERSYELSFEGHRRQDLIRWGIYYKTVQATAKELGYWWEGTGSPNYSVATYTEEGKHELFPIPQRDMDLCIQFNQNPKW
# Assays:
# Assay in all cases: glycan array binding signal (z-score within array); higher = stronger binding
# Conditions in all cases: glycan notation: IUPAC condensed, linker removed
# [1] = target: Gal(b1-4)GlcNAc(b1-3)Gal(b1-4)GlcNAc(b1-3)Gal(b1-4)GlcNAc(b1-3)Gal(b1-4)GlcNAc(b1-3)Gal(b1-4)GlcNAc(b1-2)[Gal(b1-4)GlcNAc(b1-3)Gal(b1-4)GlcNAc(b1-3)Gal(b1-4)GlcNAc(b1-3)Gal(b1-4)GlcNAc(b1-3)Gal(b1-4)GlcNAc(b1-6)]Man(a1-6)[Gal(b1-4)GlcNAc(b1-3)Gal(b1-4)GlcNAc(b1-3)Gal(b1-4)GlcNAc(b1-3)Gal(b1-4)GlcNAc(b1-3)Gal(b1-4)GlcNAc(b1-2)Man(a1-3)]Man(b1-4)GlcNAc(b1-4)[Fuc(a1-6)]GlcNAc
# Method in brief: (§1)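 Glycan array data came from 3228 arrays in the Consortium for Functional Glycomics database, and only arrays with an available protein sequence were kept. Glycan names were put into IUPAC-condensed notation, and columns mapping to the same glycan were averaged. The binding signal is a within-array Z-score, averaged across arrays of one protein sequence run at different concentrations or buffers and across linkers. A negative Z-score can be read as non-binding.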
# Gal6S(b1-4)GlcNAc = target: Gal6S(b1-4)GlcNAc
# Method in brief: as §1
# GalNAc(b1-3)GlcNAc = target: GalNAc(b1-3)GlcNAc
# Method in brief: as §1
# Glc(a1-6)Glc(a1-6)Glc = target: Glc(a1-6)Glc(a1-6)Glc
# Method in brief: as §1
# GlcA(b1-3)Gal = target: GlcA(b1-3)Gal
# Method in brief: as §1
# [2] = target: GlcNAc(b1-3)Gal(b1-4)GlcNAc(b1-3)Gal(b1-4)GlcNAc(b1-3)Gal(b1-4)GlcNAc(b1-2)Man(a1-3)[GlcNAc(b1-3)Gal(b1-4)GlcNAc(b1-3)Gal(b1-4)GlcNAc(b1-3)Gal(b1-4)GlcNAc(b1-2)Man(a1-6)]Man(b1-4)GlcNAc(b1-4)GlcNAc
# Method in brief: as §1
# Kdn(a2-3)Gal(b1-4)Glc = target: Kdn(a2-3)Gal(b1-4)Glc
# Method in brief: as §1
# Man(a1-6)Man = target: Man(a1-6)Man
# Method in brief: as §1
# Man(b1-4)GlcNAc = target: Man(b1-4)GlcNAc
# Method in brief: as §1
# [3] = target: Neu5Ac(a2-3)Gal(b1-3)GalNAc
# Method in brief: as §1
# [4] = target: Neu5Ac(a2-3)Gal(b1-3)[Neu5Ac(a2-6)]GalNAc
# Method in brief: as §1
# [5] = target: Neu5Ac(a2-3)Gal(b1-3)]Neu5Ac(a2-3)Gal(b1-4)]GlcNAc
# Method in brief: as §1
# [6] = target: Neu5Ac(a2-3)Gal(b1-4)GlcNAc(b1-2)Man(a1-3)[Neu5Ac(a2-3)Gal(b1-4)GlcNAc(b1-2)Man(a1-6)]Man(b1-4)GlcNAc(b1-4)GlcNAc
# Method in brief: as §1
# [7] = target: Neu5Ac(a2-3)Gal6S(b1-4)GlcNAc
# Method in brief: as §1
# [8] = target: Neu5Ac(a2-3)[GalNAc(b1-4)]Gal(b1-4)GlcNAc
# Method in brief: as §1
# [9] = target: Neu5Ac(a2-6)Gal(b1-4)GlcNAc(b1-3)Gal(b1-3)GlcNAc
# Method in brief: as §1
# [10] = target: Neu5Ac(a2-6)Gal(b1-4)GlcNAc(b1-3)Gal(b1-4)GlcNAc(b1-2)Man(a1-3)[Neu5Ac(a2-6)Gal(b1-4)GlcNAc(b1-3)Gal(b1-4)GlcNAc(b1-2)Man(a1-6)]GalNAc
# Method in brief: as §1
# [11] = target: Neu5Ac(a2-6)Gal(b1-4)GlcNAc(b1-3)Gal(b1-4)GlcNAc(b1-3)GalNAc
# Method in brief: as §1
# [12] = target: Neu5Ac(a2-8)Neu5Gc(a2-3)Gal(b1-4)GlcNAc
# Method in brief: as §1
# Neu5Gc(a2-3)Gal(b1-4)Glc = target: Neu5Gc(a2-3)Gal(b1-4)Glc
# Method in brief: as §1
# [13] = target: Neu5Gc(a2-3)Gal(b1-4)[Fuc(a1-3)]GlcNAc
# Method in brief: as §1
# [14] = target: Neu5Gc(b2-6)Gal(b1-4)GlcNAc
# Method in brief: as §1
binder,measurement,setting,value
B1,glycan array binding signal (z-score),[1],4.46
same,glycan array binding signal (z-score),Gal6S(b1-4)GlcNAc,-0.033
same,glycan array binding signal (z-score),GalNAc(b1-3)GlcNAc,-0.542
same,glycan array binding signal (z-score),Glc(a1-6)Glc(a1-6)Glc,-0.402
same,glycan array binding signal (z-score),GlcA(b1-3)Gal,-0.564
same,glycan array binding signal (z-score),[2],-0.299
same,glycan array binding signal (z-score),Kdn(a2-3)Gal(b1-4)Glc,-0.397
same,glycan array binding signal (z-score),Man(a1-6)Man,-0.064
same,glycan array binding signal (z-score),Man(b1-4)GlcNAc,-0.424
same,glycan array binding signal (z-score),[3],-0.207
same,glycan array binding signal (z-score),[4],-0.299
same,glycan array binding signal (z-score),[5],-0.127
same,glycan array binding signal (z-score),[6],-0.412
same,glycan array binding signal (z-score),[7],-0.532
same,glycan array binding signal (z-score),[8],-0.571
same,glycan array binding signal (z-score),[9],-0.166
same,glycan array binding signal (z-score),[10],0.218
same,glycan array binding signal (z-score),[11],-0.503
same,glycan array binding signal (z-score),[12],7.98
same,glycan array binding signal (z-score),Neu5Gc(a2-3)Gal(b1-4)Glc,-0.062
same,glycan array binding signal (z-score),[13],-0.313
same,glycan array binding signal (z-score),[14],-0.202
